# From PubChem BioAssay AID686979 (National Center for Advancing Translational Sciences (NCATS), 2013)
# Screen size: about 420,000 compounds; about 50,000 (12%) were called active. Another 26% or so got no clear call; they are omitted. The sample holds actives, similar compounds and a random draw of the others, so the mix is not that of the screen. Values without a mark were called inactive. Calls follow the shape of the dose curve; as a rule, active = well fitted inhibition curve with a large enough effect; inconclusive = small, poorly fitted or top-dose-only effect; inactive = flat fitted curve, though single readings scatter.
# Assay: qHTS for Inhibitors of human tyrosyl-DNA phosphodiesterase 1 (TDP1): qHTS in cells in presence of CPT; also: nearly all actives have a fitted effect of over 55% in size
# Conditions: chicken DT40 Tdp1-/-;hTDP1 cells + 20 nM CPT, ATP luminescence, 48 h; series mostly up to 46.2 µM; activity change, negative = growth inhibition: at the top concentration
# Procedure, shortened: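 Chicken DT40 Tdp1-/- cells complemented with human TDP1, 400 cells/well, exposed to compounds plus 20 nM camptothecin for at least 48 h at 37 C; viability read as ATP content by CellTiter-Glo luminescence.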
# % is scaled to controls: 0 for no effect and ±100 for the full control effect; potency is read from the fitted curve at half-maximal effect.
SMILES,"activity change, negative = growth inhibition",Potency
Cc1cc(C)c2cc(CN(Cc3cccs3)Cc3nnnn3CC3CCCO3)c(=O)[nH]c2c1 (configuration not stated),–,23.1 µM (active)
O=C(CC(NCc1cccnc1)C(=O)O)Nc1ccc(O)cc1 (configuration not stated),10.1%,–
CCOc1ccc(NC(=O)CSc2c3c(nc4ccccc24)CCCC3)cc1,–,16.4 µM (active)
O=C(Nc1ccccc1)c1ccc(NC(=O)c2cccs2)cc1,-21.6%,–
CCOc1ccc(CCNC(=O)c2cc3c(=O)n(C)c4ccccc4c3n2C)cc1,–,20.6 µM (active)
Cc1ccc(-c2nc3ccc(Br)cn3c2Cc2ccccc2C(F)(F)F)cc1,–,16.4 µM (active)
COc1ccc(CCNC(=O)CCn2c(=O)oc3ccccc32)cc1OC,-8.19%,–
O=C(NC(=O)c1ccccc1)NC(=O)c1ccccc1,-13.4%,–
Cc1cccc(CCNS(=O)(=O)c2ccc3c(c2)NC(=O)CO3)c1,-23.9%,–
CC(=O)Nc1ccc(NC(=O)CSCc2cnn(-c3ccccc3)c2-n2cccc2)cc1,-0.201%,–
COc1ccc(NC(=O)CSc2nccn2Cc2ccc3c(c2)OCO3)cc1,-24%,–
O=C(c1cccs1)N(C(=O)c1cccs1)c1ccccn1,2.25%,–
O=C1CS(=O)CN1c1ccc(Oc2ccccc2)cc1 (configuration not stated),-3.4%,–
CN(C)C(=S)N=c1ssc(=S)n1Cc1ccco1,–,1.64 µM (active)
COCCn1c(=O)c(CCc2ccccc2)nc2cnc(N3CCNCC3)nc21,-6.9%,–
O=S(=O)(Nc1ccccn1)c1cccc(S(=O)(=O)c2ccc(Cl)cc2)c1,2.88%,–
COC(=O)c1ccc(COc2ccc(/C=N/NC(=O)C(=O)Nc3ccc(OC)cc3)cc2OC)o1,-8.05%,–
CC(=O)NC(CC(=O)Nc1nccs1)c1ccccc1 (configuration not stated),-13%,–
COCc1cc(C(C)=O)ccc1OC,-3.55%,–
CN(C(=O)CSc1nnc(-c2c[nH]c3ccccc23)o1)C1CCS(=O)(=O)C1 (configuration not stated),0.592%,–
CCc1ccc(NC(=O)Cn2nnc(C(=O)NCc3ccc(OC)cc3)c2N)cc1,-1.18%,–
CC(Oc1ccc(F)cc1)C(=O)Nc1cc(S(=O)(=O)N2CCOCC2)ccc1N1CCN(C)CC1 (configuration not stated),0.854%,–

SMILES,"activity change, negative = growth inhibition",Potency
Cn1c(C(=O)NCCc2ccsc2)cc2c(=O)n(C)c3ccccc3c21,–,18.4 µM (active)
COC(=O)c1scc(C)c1NC(=O)CSc1ccc(Cl)cc1,-24.1%,–
O=C1C=CN2CCCC2CC1 (configuration not stated),–,16.4 µM (active)
CC(=O)N1CCc2cc(Br)cc(S(=O)(=O)CCC(=O)NCCc3ccc(Cl)cc3)c21,-6.18%,–
NS(=O)(=O)c1ccc(CCNc2nc(C(F)(F)F)nc3ccccc23)cc1,-27.3%,–
COc1ccc(Cl)cc1NS(=O)(=O)c1cccc(C(=O)NCC2CCCO2)c1 (configuration not stated),-18.3%,–
Cc1ccc(N(Cc2cc(=O)[nH]c3ccccc23)C(=O)CCl)cc1,–,2.91 µM (active)
Cc1ccc(F)c(S(=O)(=O)NC(=O)C2(C)CCN2C(=O)CCc2cccs2)c1 (configuration not stated),-16.3%,–
CC(=O)CC(CC(=O)NC1CCCCC1)c1ccccc1 (configuration not stated),-7.82%,–
O=S(=O)(O)c1nc2ccccc2n1Cc1ccc(Cl)cc1,0.399%,–
C=CCn1c(SCC(=O)NCCCO)nc2sc3c(c2c1=O)CCC3,11.1%,–
Cc1cc(-c2ccnc(-n3ncc(C(=O)NCCc4ccncc4)c3C)n2)c(C)s1,-1.95% [at 9.04 µM],–
Clc1ccc(CSc2nnc3c(n2)[nH]c2ccccc23)cc1,-25%,–
CS(=O)(=O)N1CCc2nc(-c3ccccc3)sc2C1,5.62%,–
CC1CCc2sc(C(=O)N/N=C/C3CCCCC3)cc2C1 (configuration not stated),8.96%,–
Cc1ccc(S(=O)(=O)N2CCOCC2)cc1C(=O)OC1CCCCC1=O (configuration not stated),-10.5%,–
COc1cc(C(=O)NCC2(c3ccccc3)CCCC2)ccc1OC(C)C,–,20.6 µM (active)
C/C(COc1ccccc1)=N\NC(=O)c1nnn(-c2nonc2N)c1-c1ccc(C)cc1,-13.7%,–
Cc1oc2cc3oc(=O)ccc3cc2c1C,-2.18%,–
O=C(CNCCC1=CCCCC1)Nc1ccccc1N1CCCCCC1,–,20.6 µM (active)
Cc1cccc(C(=O)c2cccc(C)c2)c1,-27.9%,–
O=C(c1ccc(Cl)cc1)n1nc(-c2cccnc2)nc1NCc1ccc(F)cc1,-17.8%,–

SMILES,"activity change, negative = growth inhibition",Potency
CCCc1c(C(=O)O)cnn1-c1ccc(Cl)cc1,4.33%,–
C/C(=N/OC(=O)c1cccc(C(F)(F)F)c1)c1cnccn1,0.565%,–
N#CCSc1ccccc1NC(=O)CN1C(=O)NC(CCc2ccccc2)C1=O (configuration not stated),3.98%,–
Cc1ccc(/C=C2\CCn3c2nc2cc(C(=O)O)ccc2c3=O)c(C)c1,-6.72%,–
Cc1cc(C)c2cc(CN(Cc3nnnn3Cc3ccc(F)cc3)C3CCCC3)c(=O)[nH]c2c1,–,14.6 µM (active)
Cc1nc2ccc(S(=O)(=O)NC(C(=O)NCc3ccccc3Cl)C(C)C)cc2s1 (configuration not stated),4.06%,–
O=C(COc1cc(Cl)c(Cl)cc1Cl)NCCc1ccccn1,2.28%,–
COc1cc(NS(=O)(=O)c2ccc(NC(=O)c3ccc(S(=O)(=O)N4CCCCC4)cc3)cc2)ncn1,-1.79%,–
S=C(NCc1ccc(Cl)cc1)NC1CCCCC1,-20.8%,–
Cn1nc(C(=O)OCC(=O)N(Cc2ccccc2)C(C)(C)C)c2ccccc2c1=O,-21.9%,–
O=C(OCC(=O)N1CCCCCC1)c1ccc(Br)c(S(=O)(=O)N2CCOCC2)c1,-9.49%,–
CC1CCCCC1NC(=O)Cn1cnc2c1c(=O)n(C)c(=O)n2C (configuration not stated),-10.2%,–
Cc1ccc(CNC(=O)CCC(=O)N2CC(C)Sc3ccccc32)cc1 (configuration not stated),-27.6%,–
CC(C)=CCN1CCN(Cc2cc3ccccc3[nH]2)CC1CCO (configuration not stated),-6.87%,–
Cc1ccc(S(=O)(=O)N2CCC(C)CC2)cc1C(=O)NCc1ccccn1,-5.04%,–
Cc1ccn2c(-c3csc(Nc4ccc(C(=O)O)cc4)n3)c(C)nc2c1,-25.8%,–
Cc1ccc(S(=O)(=O)NC2CCCCCC2)cc1,-0.605%,–
COc1cc2c(cc1OC)C(C)N(S(=O)(=O)c1cnc(Cl)c(Cl)c1)CC2 (configuration not stated),-112%,–
CCOc1ccc(C(C)NC(=O)CN2C(=O)NC3(CCCCC3)C2=O)cc1OCC (configuration not stated),-1.96%,–
Cc1nn(C(=O)c2ccoc2C)c(N)c1-c1ccccc1,-9.59%,–
CCNC(=O)c1cnn(-c2ccccc2)c1-c1ccccc1,-25.6%,–
O=C(CCc1ccc(O)cc1)NN=Cc1cc(Br)ccc1O,–,8.2 µM (active)

SMILES,"activity change, negative = growth inhibition",Potency
COc1ccc(OC)c(Cc2cnc3nc(N)nc(N)c3c2C)c1,–,0.259 µM (active)
CN(Cc1ccccc1)c1ccc(/C=C/c2ccnc3ccccc23)cc1,–,12.6 µM (active)
Cc1cn(C2CC(O)C(CO)O2)c(=O)n(CCCc2ccccc2)c1=O (configuration not stated),-4.26%,–
Cc1ccc(Cl)cc1NC(=O)CN1CCN(S(=O)(=O)N2CCOCC2)CC1,-4.49%,–
Cc1c(C(=O)N(C)C)sc2c1c(=O)n(-c1ccc(F)cc1)c(=O)n2CC(=O)N(C)c1ccccc1,-11.3%,–
O=C(NCCS(=O)(=O)N1CCN(c2ccccc2)CC1)c1cc(=O)c2ccccc2o1,-29.6%,–
COCCN(C(=S)Nc1ccccc1OC)C1CCN(C(C)C)CC1,13.3%,–
Cc1ccc(O)c(/C=N/NC(=O)COc2ccc3c(C)cc(=O)oc3c2)c1,–,20.6 µM (active)
Cc1noc(C)c1CCC(=O)N1CCCC(CO)(Cc2ccccc2)C1 (configuration not stated),-17.9%,–
CCCCn1c(SCC(=O)N2CCC(C(=O)OCC)CC2)nc2cc(S(N)(=O)=O)ccc21,-9.44%,–
N#CCc1c(C#N)c(N)nc(N2CCCC2)c1C#N,15.6%,–
Cc1ccccc1OCC(=O)Nc1ccc(N2CCN(C(=O)C(C)C)CC2)c(Cl)c1,–,13 µM (active)
CCOc1ccc(NC(=O)CN(C)C(=O)CSc2ccccc2)cc1OCC,-19.4%,–
CCN(CC)S(=O)(=O)c1ccc(C(=O)N2CCN(C3=NS(=O)(=O)c4ccccc43)CC2)cc1,-16.6%,–
CCCCCCCCC(=O)NCCOc1ccccc1,-3.08%,–
O=C(CSc1nc2ccccc2c(=O)n1CCCO)NC1CC1,-3.57%,–
Cc1ccc(Nc2c(O)nc[nH]c2=O)cc1C,8.79%,–
COC(=O)C[C@@H]1C=C[C@@H](NC(=O)c2ccc3c(c2)OCO3)[C@@H](CO)O1,-1.27%,–
C[C@H]1COc2cc(N3CCSCC3)ccc2S(=O)(=O)N1,-19.2%,–
NC1=NC(c2cc(F)cc(F)c2)n2c(nc3ccccc32)N1 (configuration not stated),3.45%,–
Cc1c(C)c2c(OCC(=O)N[C@@H](C(=O)O)c3ccccc3)cc3c(c2oc1=O)CCC(C)(C)O3,3.69%,–
O=C(NCCCN1CCOCC1)c1cc(-c2cccc(O)c2)on1,-24.8%,–

SMILES,"activity change, negative = growth inhibition",Potency
Cc1sc(NC(=O)c2ccc3ncsc3c2)c(C(N)=O)c1C,-20.7%,–
CN1CCN(c2ccc(NC(=O)c3ccc4c(c3)OCCO4)cc2Cl)CC1,-20.4%,–
CN(C)CCn1c2c(c(SCC(=O)Nc3ccccc3C(F)(F)F)nc1=O)CCCC2,-2.77%,–
Cc1nn(C(=O)c2c(F)cccc2F)c(C)c1S(=O)(=O)N1CCOCC1,7.22%,–
O=C(COC(=O)c1ccccc1O)NCc1ccco1,-1.93%,–
O=C(Cn1cnc2ccccc2c1=O)NNC(=O)c1ccccc1F,3.62%,–
CCC(=O)c1ccc(OC(=O)/C=C/c2cc(OC)c(OC)c(OC)c2)cc1,2.38%,–
COc1ccc(/C=C2\SC(=S)N(CCC(=O)N3CCOCC3)C2=O)cc1OC,-2.91%,–
COc1ccc(NC(=O)CCCN2C(=O)CCn3nc(-c4cn(C)c5ccccc45)cc32)cc1OC,–,18.4 µM (active)
O=[N+]([O-])c1ccc(F)cc1Oc1nc(-c2cccnc2)nc2ccccc12,–,18.4 µM (active)
CC1=C(C(=O)OCc2ccc(C)cc2)C(c2ccccc2Cl)CC(=O)N1 (configuration not stated),–,13 µM (active)
O=C(CSc1ncn[nH]1)Nc1ccc(Br)cc1Br,-2.92%,–
Cc1cc(C)c(NC(=O)CSc2nc3ccncc3[nH]2)c(C)c1,-28.9%,–
Nc1nc(-c2ccccc2)cc(-c2ccccc2)n1,–,16.4 µM (active)
CCCC(=O)OCC(=O)Nc1cc(Cl)ccc1[N+](=O)[O-],6.39%,–
Cc1ccc(C(=O)OC2=CC(=O)CC(C)(C)C2)cc1,-2.38%,–
O=C1CC(c2ccccc2)=NN1c1ccc([N+](=O)[O-])cc1,–,16.4 µM (active)
CC(C)c1ccc(OCC(O)Cn2cnc3ccccc32)cc1 (configuration not stated),–,18.4 µM (active)
COc1ccc(S(=O)(=O)N2CCC(C(=O)NCCC(=O)NCc3cccc(OC)c3)CC2)cc1,7.57%,–
